In the library only some 2.2% were active in any assay of this set; here they are far more common.
PLCb3 inh: human PLC-beta3 inhibitors, primary screen, biochemical, fluorescence; inhibition, % at 12.2 µM; Purified PLC-beta3, fluorogenic substrate; AID 720704, 2013; actives 0.18% (n = 370,000); 1-phosphatidylinositol 4,5-bisphosphate phosphodiesterase beta-3 (Homo sapiens), Q01970
Rce1 inh: yeast Rce1p protease inhibitors, primary screen, biochemical, fluorescence, cell-free homogeneous. CAAX prenyl protease 2 (Saccharomyces cerevisiae (strain ATCC 204508 / S288c)), Q03530. actives 0.27% (n = 290,000). calls only. yeast membranes, quenched prenylated peptide cleavage fluorescence;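 active = fall in fluorescence gain of 50% or more versus controls, with final raw signal at or below 3038400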
GC-B act: human GC-B receptor activators, primary screen, HEK293 GC-B cells, cGMP TR-FRET, EC30 CNP; 0% at EC30 CNP, 100% saturating CNP; activation, % at 10 µM; actives 0.11% (n = 370,000); AID 1920062, 2024;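 active = activation at 10 µM reaching about 35% in either raw or pattern-adjusted values, limit read from the data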
GC-A act: GC-A stimulated cGMP production enhancers – HEK293 GC-A cells, cGMP TR-FRET, EC30 ANP, primary screen; 0% at EC30 ANP, 100% saturating ANP; Atrial natriuretic peptide receptor 1 (Homo sapiens), P16066; actives 0.14% (n = 370,000); AID 1671463, 2021; activation, % at 10 µM; in the data active = activation above about 40%
PLCg1 inh: PLC-gamma1 enzyme inhibitors, primary screen, biochemical, fluorescence, purified enzyme; 1-phosphatidylinositol 4,5-bisphosphate phosphodiesterase gamma-1 (Homo sapiens), P19174; actives 0.84% (n = 370,000); fluorogenic substrate; inhibition, % at 12.2 µM; in the data active = inhibition above about 9.5%
PfM18AAP inh: PfM18AAP inhibitors, malaria aminopeptidase, primary screen, biochemical, QFRET, recombinant enzyme | M18 aspartyl aminopeptidase (Plasmodium falciparum 3D7) | H-Glu-NHMec fluorogenic cleavage | inhibition, % at 7.35 µM | actives 1.2% (n = 290,000);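 active = inhibition above the campaign mean inhibition over all tested compounds plus 3 SD, cut at about 28% in these data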
PLCg1 ctr: PLC-gamma1 enzyme inhibitors, counter-screen for PLC-beta3 inhibitor project, biochemical, fluorescence | inhibition, % at 12.3 µM | purified PLC-gamma1, fluorogenic substrate | shares compounds with PLCg1 inh | actives 3.1% (n = 3,300); in the data active = inhibition above about 9.5%
PLCb3 confirm: PLC-beta3 inhibitor confirmation, biochemical, fluorescence, purified enzyme | inhibition, % at 12.3 µM | shares compounds with PLCg1 inh | actives 1% (n = 3,300) | fluorogenic substrate fluorescence | AID 743261, 2014
Hits are given with their value; n = inactive; x = no result shown. Rule as the data show it, unless noted: active = inhibition above about 11%; inactive = the rest.

SMILES	PLCb3 inh	Rce1 inh	GC-B act	GC-A act	PLCg1 inh	PfM18AAP inh	PLCg1 ctr	PLCb3 confirm
Cc1ccc(S(=O)(=O)N2CCN(C(=O)Cn3nc(C)c([N+](=O)[O-])c3C)CC2)c(C)c1	n	n	n	n	10	n	n	n
Cc1cc(C)nc(N/N=C/c2ccccc2OCc2ccc([N+](=O)[O-])cc2)n1	n	n	n	n	13	n	n	n
COc1cccc(O[C@H]2C=C[C@@H](c3ccccc3)O[C@@H]2CO)c1	n	x	n	n	n	x	x	x
O=c1c2ccccc2[nH]c(=S)n1CCN1CCN(Cc2ccccc2)CC1	n	n	n	n	11	n	n	n
O=C(CCc1ccccc1)N[C@H]1[C@@H](OC(=O)c2ccco2)CCC[C@]12C(=O)N(Cc1ccccc1)c1ccccc12	n	x	n	n	n	x	x	x
COc1ccc(S[C@]2(C(=O)N(C)C)CC(=O)N(C(=O)C3CC3)[C@@H]2c2ccc(OC)cc2)cc1	n	x	n	n	n	x	x	x
COC(=O)C(NC(=O)CCc1c(C)nc2ncnn2c1C)C(C)C (stereo not drawn)	n	n	n	n	9.7	n	n	n
Cc1cccc(-n2c(Cc3ccccc3)nnc2SCC(=O)N2CCOCC2)c1	n	n	n	n	14	n	n	n
CSc1nc(=O)n(CCC#N)nc1SC	12	x	n	n	n	x	n	n
CCOC(=O)c1c(/N=C/c2cc([N+](=O)[O-])ccc2O)sc(C)c1C	n	n	n	n	n	n	x	x
Cc1cc(C)c(OCCCCN(C)Cc2ccccc2)c(C)c1	n	n	n	n	13	n	n	n
CC(=O)OCC(=O)Nc1ccc(Cl)cc1Cl	n	n	n	n	10	n	n	n
Cc1ccc(O)c(O)c1	x	n	x	x	x	x	x	x
Cc1ccc(C(=O)C2CCN(CC(=O)N3CCOCC3)CC2)cc1	n	x	n	n	n	x	x	x
CC(CCN1CCC(C(O)(c2ccccc2)c2ccccc2)CC1)Oc1cc(F)cc(C#N)c1 (stereo not drawn)	n	x	n	n	12	x	n	n
Cc1nc(SCC(=O)Nc2cc(S(=O)(=O)N3CCOCC3)ccc2Cl)nc(C)c1C	n	x	n	n	11	x	n	n
COc1ccc(S(=O)(=O)CCC(=O)NCCc2cccc(C)c2)cc1	n	n	n	n	9.7	n	n	n
CC(=O)N(Cc1cccnc1)c1cccc(-c2nc3ccccc3s2)c1	n	n	n	n	9.8	n	n	n
Cc1cc(OC(C)C(=O)N(Cc2cccs2)C2CCS(=O)(=O)C2)ccc1Cl (stereo not drawn)	n	n	n	n	n	n	x	x
Cc1ccc(C(=O)n2ccc3ccc(-c4ccc5ccn(Cc6ccccc6)c5c4)cc32)cc1	n	x	n	n	n	x	x	x
CCOC(=O)[C@]12CCCCC/C=C\1N(Cc1ccc(OC)cc1)C(=O)[C@H]2CC(=O)NCc1cccc2ccccc12	n	x	n	n	n	x	x	x
COc1cccc(C2CC(=O)N3CN(c4cccc(Cl)c4C)CSC3=C2C#N)c1OC (stereo not drawn)	n	n	n	n	n	n	x	x
COC(=O)C1=C(O)/C(=C\c2ccc(OCC(=O)Nc3ccccc3OC)cc2)N=C1C	n	n	n	n	n	n	x	x
Cc1cc(NC(=O)c2cc(-c3ccccc3)on2)n(-c2ccccc2)n1	12	n	n	n	n	n	n	n
C[N+]1([O-])[C@@H]2Cc3cc4c(cc3[C@@H]1Cc1cc3c(cc12)OCO3)OCO4 (stereo partly drawn)	12	n	n	n	n	x	n	n
SMILES	PLCb3 inh	Rce1 inh	GC-B act	GC-A act	PLCg1 inh	PfM18AAP inh	PLCg1 ctr	PLCb3 confirm
O=[N+]([O-])c1ccc(F)c(CN2CCN(c3ncc(Cc4ccccc4)cn3)CC2)c1	n	x	n	n	n	x	x	x
O=C(Cc1ccc(F)cc1)Nc1ccc(F)c([N+](=O)[O-])c1	n	n	n	n	9.8	n	n	n
CCC/C(O)=C1\C(=O)CCCC1=NC(C)C(=O)O (stereo not drawn)	n	x	n	n	9.8	n	n	n
CCCCCCN1CCN(C2CN(Cc3cn(Cc4ccc(C)cc4)nn3)S(=O)(=O)C2)CC1 (stereo not drawn)	n	x	n	n	14.5	x	n	n
O=C(COC(=O)CNC(=O)c1ccccc1F)NC1CC1	n	x	n	n	n	x	x	x
C=CCN1C(=O)[C@@H](CC(=O)N2CCSCC2)[C@]2(C(=O)OC)CCCCC=C12	n	x	n	n	n	x	x	x
COc1ccc(N2C(=O)c3n[nH]c(C)c3C2c2cccc(C(F)(F)F)c2)cc1 (stereo not drawn)	n	x	n	n	n	x	x	x
COc1ccccc1-c1cccc2c3c([nH]c12)[C@@H]1C[C@H]2[C@@H](C(=O)N1CC3)[C@H](C)ON2C	n	x	n	n	n	x	x	x
O=C(NCC1CCCO1)C(c1cccnc1)N(C(=O)Cc1cccs1)c1cccnc1 (stereo not drawn)	13	n	n	n	11	n	n	n
CC12CC3(C)CC(C)(C1)CC(C(N)=O)(C2)C3	13	n	n	n	11	n	n	n
CCCC(=O)N1CCC(C(=O)NC2CCCc3ccccc32)CC1 (stereo not drawn)	n	x	n	n	n	x	x	x
c1ccc(CSc2nnc(SCc3ccccn3)s2)nc1	14	n	n	n	11	n	n	n
COc1cccc(N2CCN(C(=O)Cn3c(=O)oc4ccccc43)CC2)c1	n	n	n	n	9.8	n	n	n
